Results reported in PubChem BioAssay AID1986 (Sanford-Burnham Center for Chemical Genomics, 2009).
Screen size: about 290,000 compounds; about 890 (0.31%) were called active. This is one part of a sample in which actives are shown more often than they occur. No stated cut-off is given here; in the data, active means inhibition mostly above about 52% (no sharp cut-off); inactive means mostly below about 76%.

Assay: inhibitors of HIV fusion peptide binding, primary screen, biochemical, uHTS, fluorescence dequenching (AID 1986)
Conditions: cell-free peptide binding, 30 min, stronger effect = higher value
[1] = measured here: repeat confirmation average inhibition, at 18.6 µM

## Cc1ccc(N2C(=O)NC(=O)/C(=C\C=C\c3ccco3)C2=O)cc1
At 20 µM
  inhibition: 75.4% (inactive)
[1]
  inhibition: 16.3%

## CCOP(=O)(OCC)C(O)c1ccc(Br)cc1 (stereo not given)
At 20 µM
  inhibition: -1% (inactive)

## COc1ccc(N2C(=O)NC(=O)/C(=C\c3ccc([N+](=O)[O-])s3)C2=O)cc1
At 20 µM
  inhibition: 56.4% (active)

## O=C(C1CCCN(S(=O)(=O)c2cccc3nsnc23)C1)N1CCC2(CC1)OCCO2 (stereo not given)
At 20 µM
  inhibition: -1.1% (inactive)

## O=C(N=Nc1c(O)[nH]c(=O)[nH]c1=O)C1COc2cc3ccccc3cc2O1 (stereo not given)
At 20 µM
  inhibition: 4.2% (inactive)

## CCCc1cc(=O)oc2cc(OCC(=O)N3C[C@H]4C[C@@H](C3)c3cccc(=O)n3C4)ccc12
At 20 µM
  inhibition: 3% (inactive)

## O/N=C1/C(=C\c2ccccc2)N2CCC1CC2
At 20 µM
  inhibition: 9.6% (inactive)

## CCOC(=O)c1c(/N=C/C2C(=O)NC(=S)NC2=O)sc(C)c1C
At 20 µM
  inhibition: 30.3% (inactive)

## CCN(CC)c1ccc(CN(C)CCc2ccc(OC)c(OC)c2)cc1
At 20 µM
  inhibition: 0.5% (inactive)

## CCN(CC)c1ccc(/C=C2/C(=O)NC(=O)N(Cc3ccco3)C2=O)cc1
At 20 µM
  inhibition: 84.2% (active)

## c1cc(CCN2CCCC2)ccn1
At 20 µM
  inhibition: 1.8% (inactive)

## CCOC(=O)c1nc2ccccc2c(=O)n1-c1ccc(C)cc1
At 20 µM
  inhibition: 0.5% (inactive)

## COc1cc(C)c(CN2CC=C(c3ccc(F)cc3)CC2)cc1C
At 20 µM
  inhibition: -1.1% (inactive)

## O=C(c1ccc(Cl)cc1)C12CN3CN(CN(C3)C1)C2
At 20 µM
  inhibition: 0% (inactive)

## O=C(C(Cc1ccccc1)NS(=O)(=O)c1ccc(F)cc1)N1CCC2(CC1)OCCO2 (stereo not given)
At 20 µM
  inhibition: 3.1% (inactive)

## CCOC(=O)c1c(/N=C/C2C(=O)NC(=O)NC2=O)sc2c1CCC2
At 20 µM
  inhibition: 6.8% (inactive)

## CN1/C(=C\C=C\C2=[N+](C)c3ccc4ccccc4c3C2(C)C)C(C)(C)c2ccccc21
At 20 µM
  inhibition: 65.1% (active)
[1]
  inhibition: 90.9%

## CC1=C2C3OC(=O)C(C)C3CC[C@@]2(C)C=CC1=O (stereo not given in full)
At 20 µM
  inhibition: -0.7% (inactive)

## O=c1c2ccccc2nc(Cc2ccccc2)n1-c1cccc(O)c1
At 20 µM
  inhibition: -1% (inactive)

## CCN1CCN(c2ccc(N)cc2C)CC1
At 20 µM
  inhibition: -1.1% (inactive)

## CN1CCC(=O)N(CCN=[N+]=[N-])CC1
At 20 µM
  inhibition: 1.6% (inactive)

## CN1C(=O)C(=Cc2ccc(N3CCCCCC3)cc2)C(=O)N(C)C1=O
At 20 µM
  inhibition: 16.5% (inactive)

## COc1ccc(CN2C(=O)NC(=O)/C(=C/c3ccc([N+](=O)[O-])s3)C2=O)cc1
At 20 µM
  inhibition: 55.1% (inactive)
[1]
  inhibition: 18.5%

## CN1C(=O)C(=Cc2sc(=O)n(-c3ccccc3)c2N2CCCCC2)C(=O)N(C)C1=O
At 20 µM
  inhibition: 68.2% (active)
[1]
  inhibition: 87.3%

## CCN1/C(=C\C=C\C2=[N+](CC)c3ccccc3C2(C)C)C(C)(C)c2ccccc21
At 20 µM
  inhibition: 0.5% (inactive)

## COc1ccc(NC(=O)CN2C3CCC2CC(O)(c2cccnc2)C3)cc1OC (stereo not given)
At 20 µM
  inhibition: -0.5% (inactive)

## CN1CCN(Cc2cn3cccnc3n2)CC1
At 20 µM
  inhibition: -0.4% (inactive)

## COc1cccc(N2C(=O)NC(=O)/C(=C/c3ccc([N+](=O)[O-])s3)C2=O)c1
At 20 µM
  inhibition: 45.2% (inactive)

## O=[N+]([O-])c1ccc2c(c1)C(c1ccccc1)=NCCN2
At 20 µM
  inhibition: 0.2% (inactive)

## Cc1cc(C)cc(N2C(=O)NC(=O)/C(=C\C=C\c3ccco3)C2=O)c1
At 20 µM
  inhibition: 108% (inactive)
[1]
  inhibition: 13.9%

## COP(=O)(OC)C(Nc1ccccn1)c1ccccc1 (stereo not given)
At 20 µM
  inhibition: -0.3% (inactive)

## O=C1NC(=O)N(c2ccccc2)C(=O)/C1=C/c1ccc([N+](=O)[O-])s1
At 20 µM
  inhibition: 64.8% (active)

## CNCCc1ccc(OC)c(OC)c1
At 20 µM
  inhibition: -0.5% (inactive)

## CN1C(=O)C(=Cc2sc(=O)n(-c3ccccc3)c2N(C)C)C(=O)N(C)C1=O
At 20 µM
  inhibition: 27.8% (inactive)

## CN1CCC(N2CC3CC(C2)c2cccc(=O)n2C3)CC1 (stereo not given)
At 20 µM
  inhibition: 1.9% (inactive)

## CN1/C(=C\C=Nc2ccccc2)C(C)(C)c2ccccc21
At 20 µM
  inhibition: 0.8% (inactive)

## O=C1NC(=O)N(c2ccccc2)C(=O)/C1=C\c1ccc([N+](=O)[O-])s1
At 20 µM
  inhibition: 61.1% (inactive)
[1]
  inhibition: 6.1%

## CCN(CC)C(=O)c1ccc(NC(=O)CN2CCc3cc(OC)c(OC)cc3C2)cc1
At 20 µM
  inhibition: -1.3% (inactive)

## COc1ccccc1N1C(=O)NC(=O)/C(=C/c2ccc([N+](=O)[O-])s2)C1=O
At 20 µM
  inhibition: 42.7% (inactive)

## CC(Cc1ccccc1)[n+]1cc(/N=C(\N)[O-])on1 (stereo not given)
At 20 µM
  inhibition: -2% (inactive)

## CN1CCN(c2ccc([N+](=O)[O-])c(SCCO)c2)CC1
At 20 µM
  inhibition: -0.1% (inactive)

## O=C1NC(=S)N(Cc2ccco2)C(=O)/C1=C\c1cccs1
At 20 µM
  inhibition: 67.5% (active)

## Cc1cc(Cl)ccc1C(=O)C1CCCN(Cc2ccon2)C1 (stereo not given)
At 20 µM
  inhibition: -1.3% (inactive)

## Cc1cccc(N=Nc2ccc(N(C)C)cc2)c1
At 20 µM
  inhibition: -1.7% (inactive)

## COc1cc(CC2(CCc3ccncc3)C(=O)N(C)C(=O)N(C)C2=O)cc(OC)c1OC
At 20 µM
  inhibition: 2.3% (inactive)

## COc1ccc(CN2CCN(c3ccccc3)CC2)c(C)c1C
At 20 µM
  inhibition: -1.3% (inactive)

## Cn1cccc1/C=C1\C(=O)NC(=O)N(Cc2ccco2)C1=O
At 20 µM
  inhibition: 30.6% (inactive)

## CCC(C)n1c(O)c(C=NCC2CCCO2)c(=O)[nH]c1=S (stereo not given)
At 20 µM
  inhibition: -0.8% (inactive)

## COc1ccc(N2C(=O)NC(=O)/C(=C/c3ccc([N+](=O)[O-])s3)C2=O)cc1
At 20 µM
  inhibition: 35.4% (inactive)

## O=C(C(Cc1ccccc1)NS(=O)(=O)c1cccc2nsnc12)N1CCC2(CC1)OCCO2 (stereo not given)
At 20 µM
  inhibition: 103% (active)

## CCOC(=O)c1c(/N=C/C2C(=O)NC(=S)NC2=O)sc2c1CCC2
At 20 µM
  inhibition: 81.3% (active)

## CN(C)c1ccc(/C=C2/C(=O)NC(=O)N(Cc3ccco3)C2=O)cc1
At 20 µM
  inhibition: 42.7% (inactive)

## Fc1ccccc1N1CCN(Cc2c(F)cccc2F)CC1
At 20 µM
  inhibition: -0.2% (inactive)

## NCCc1c[nH]c2ccc(OCc3ccccc3)cc12
At 20 µM
  inhibition: -1.2% (inactive)
